Assay results taken from PubChem BioAssay AID1159580 (chemical genetic matrix, 2015).
The campaign covered roughly 5,500 compounds. About 2,000 (36%) were called active. Not shown: some 18% with an inconclusive outcome. No stated cut-off is given here; in the data, active means normalized growth mostly below about 0.91 (no sharp cut-off); inconclusive means no clear call, values can overlap the other calls; inactive means mostly above about 0.92. Some of the results follow.

Assay: chemical genetic growth profiling, strain panel (AID 1159580);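 further: tested at 20 µM; growth read once vehicle control cultures reached saturation at 30 °C; 1 = growth at the plate median or of vehicle wells; lower values mean less growth of the strain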
Conditions: growth OD
[1] = S. cerevisiae deletion strains, locus YAL013W, strain DEP1, active compounds read low
[2] = S. cerevisiae deletion strains, locus YBR229C, strain ROT2, active compounds read low
[3] = S. cerevisiae deletion strains, locus YCL061C, strain MRC1, active compounds read low
[4] = S. cerevisiae deletion strains, locus YDL101C, strain DUN1, active compounds read low
[5] = S. cerevisiae deletion strains, locus YDR150W, strain NUM1, active compounds read low
[6] = S. cerevisiae deletion strains, locus YEL061C, strain CIN8, active compounds read low
[7] = S. cerevisiae deletion strains, locus YGR078C, strain PAC10, active compounds read low
[8] = S. cerevisiae deletion strains, locus YHR030C, strain SLT2, active compounds read low
[9] = S. cerevisiae deletion strains, locus YHR087W, strain rtc3, active compounds read low
[10] = S. cerevisiae deletion strains, locus YJR043C, strain POL32, active compounds read low
[11] = S. cerevisiae deletion strains, locus YJR075W, strain HOC1, active compounds read low
[12] = S. cerevisiae deletion strains, locus YLR039C, strain RIC1, active compounds read low
[13] = S. cerevisiae deletion strains, locus YLR058C, strain SHM2 (second series), active compounds read low
[14] = S. cerevisiae deletion strains, locus YLR085C, strain ARP6, active compounds read low
[15] = S. cerevisiae deletion strains, locus YLR262C, strain YPT6, active compounds read low
[16] = S. cerevisiae deletion strains, locus YML094W, strain GIM5, active compounds read low
[17] = S. cerevisiae deletion strains, locus YMR219W, strain ESC1, active compounds read low
[18] = S. cerevisiae deletion strains, locus YMR263W, strain SAP30, active compounds read low
[19] = S. cerevisiae deletion strains, locus YNL153C, strain GIM3, active compounds read low
[20] = S. cerevisiae deletion strains, locus YNL298W, strain CLA4 (second series), active compounds read low
[21] = S. cerevisiae deletion strains, locus YNL322C, strain KRE1, active compounds read low
[22] = S. cerevisiae deletion strains, locus YNR030W, strain Alg12, active compounds read low
[23] = S. cerevisiae deletion strains, locus YOL006C, strain TOP1, active compounds read low
[24] = S. cerevisiae deletion strains, locus YPL055C, strain LGE1, active compounds read low
[25] = S. cerevisiae deletion strains, locus YPL241C, strain CIN2, active compounds read low
[26] = S. cerevisiae deletion strains, locus YPR135W, strain CTF4, active compounds read low
[27] = S. cerevisiae strains, strain wild type, active compounds read low
[28] = S. cerevisiae deletion strains, locus YJL187C, strain SWE1, active compounds read low
[29] = S. cerevisiae deletion strains, locus YKL190W, strain CNB1, active compounds read low

Measured: normalized growth

O=C(CCc1nc(-c2ccc(Cl)cc2)no1)NNS(=O)(=O)c1cc(Cl)c(Cl)cc1Cl
inactive: [1] 1.01 | [2] 1.01 | [3] 1.01 | [4] 1.03 | S. cerevisiae deletion strains, locus YDL134C, strain PPH21, active compounds read low 1 | [5] 0.998 | [6] 0.961 | [7] 1.02 | [8] 0.98 | [9] 0.958 | [10] 0.999 | [11] 0.994 | [12] 0.971 | [13] 1.01 | [14] 1 | [15] 1.03 | [16] 0.968 | [17] 1 | [18] 1.01 | [19] 1 | [20] 0.993 | [21] 1.02 | [22] 1.03 | [23] 1.02 | [24] 0.973 | [25] 1.04 | [26] 1.03 | [27] 1

Cc1ccc(C)n1-c1ccc(C(=O)NNC(=O)c2ccc3nccnc3c2)cc1
inactive: [1] 0.989 | [2] 1 | [3] 1.06 | [4] 0.989 | [5] 1.04 | [6] 1.01 | [7] 1.01 | [8] 1.14 | [9] 0.986 | [28] 0.979 | [10] 1.02 | [11] 1.06 | [29] 0.991 | [12] 1.01 | [13] 0.999 | [14] 0.921 | [15] 1.11 | [16] 0.98 | [17] 0.989 | [18] 0.986 | S. cerevisiae deletion strains, locus YNL128W, strain TEP1, active compounds read low 0.991 | [19] 1.02 | [20] 0.992 | [21] 0.999 | [22] 1 | [24] 0.995 | [25] 0.976 | [26] 1.13 | [27] 0.993

Cc1cc(C(=O)NNS(=O)(=O)c2ccc(F)c(Cl)c2)nn1-c1c(Cl)cc(Cl)cc1Cl
inactive: S. cerevisiae deletion strains, locus YAR019C, strain CDC15, active compounds read low 0.978 | S. cerevisiae deletion strains, locus YBL105C, strain PKC1, active compounds read low 0.979 | S. cerevisiae deletion strains, locus YBR135W, strain CKS1, active compounds read low 0.985 | S. cerevisiae deletion strains, locus YBR136W, strain MEC1, active compounds read low 0.987 | S. cerevisiae deletion strains, locus YBR160W, strain CDC28, active compounds read low 0.98 | S. cerevisiae deletion strains, locus YDL017W, strain CDC7, active compounds read low 0.985 | S. cerevisiae deletion strains, locus YDL028C, strain MPS1, active compounds read low 0.985 | [4] 0.975 | S. cerevisiae deletion strains, locus YDL108W, strain KIN28, active compounds read low 0.99 | S. cerevisiae deletion strains, locus YDL132W, strain cdc53, active compounds read low 0.974 | S. cerevisiae deletion strains, locus YDL214C, strain PRR2, active compounds read low 1.04 | S. cerevisiae deletion strains, locus YDR052C, strain DBF4, active compounds read low 0.987 | S. cerevisiae deletion strains, locus YDR054C, strain cdc34, active compounds read low 0.983 | S. cerevisiae deletion strains, locus YDR226W, strain ADK1, active compounds read low 0.98 | S. cerevisiae deletion strains, locus YDR477W, strain SNF1, active compounds read low 1.03 | S. cerevisiae deletion strains, locus YER123W, strain YCK3, active compounds read low 1.04 | S. cerevisiae deletion strains, locus YER133W, strain GLC7, active compounds read low 1.04 | S. cerevisiae deletion strains, locus YFL009W, strain cdc4, active compounds read low 0.982 | S. cerevisiae deletion strains, locus YFL029C, strain CAK1, active compounds read low 0.988 | S. cerevisiae deletion strains, locus YFR003C, strain YPI1, active compounds read low 0.981 | S. cerevisiae deletion strains, locus YFR019W, strain FAB1, active compounds read low 1.02 | S. cerevisiae deletion strains, locus YFR028C, strain CDC14, active compounds read low 0.979 | S. cerevisiae deletion strains, locus YGR040W, strain KSS1, active compounds read low 1.03 | S. cerevisiae deletion strains, locus YGR052W, strain FMP48, active compounds read low 1.1 | S. cerevisiae deletion strains, locus YGR092W, strain DBF2, active compounds read low 1.02 | [8] 1.09 | S. cerevisiae deletion strains, locus YHR079C, strain IRE1, active compounds read low 1.05 | S. cerevisiae deletion strains, locus YHR082C, strain KSP1, active compounds read low 1.11 | S. cerevisiae deletion strains, locus YHR205W, strain SCH9, active compounds read low 1.04 | S. cerevisiae deletion strains, locus YIL147C, strain SLN1, active compounds read low 0.99 | S. cerevisiae deletion strains, locus YJL095W, strain BCK1, active compounds read low 1.07 | S. cerevisiae deletion strains, locus YJL128C, strain PBS2, active compounds read low 0.905 | S. cerevisiae deletion strains, locus YJL157C, strain FAR1, active compounds read low 1.03 | S. cerevisiae deletion strains, locus YJR016C, strain ILV3, active compounds read low 0.982 | S. cerevisiae deletion strains, locus YJR066W, strain TOR1 (second series), active compounds read low 1.05 | S. cerevisiae deletion strains, locus YJR066W, strain TOR1, active compounds read low 1.02 | S. cerevisiae deletion strains, locus YKL048C, strain ELM1, active compounds read low 1.01 | S. cerevisiae deletion strains, locus YKL067W, strain YNK1, active compounds read low 1.03 | S. cerevisiae deletion strains, locus YKL101W, strain HSL1, active compounds read low 1.02 | S. cerevisiae deletion strains, locus YKL193C, strain SDS22, active compounds read low 0.996 | S. cerevisiae deletion strains, locus YKL203C, strain TOR2, active compounds read low 1.13 | S. cerevisiae deletion strains, locus YLR113W, strain HOG1, active compounds read low 1.06 | S. cerevisiae deletion strains, locus YLR133W, strain CKI1, active compounds read low 1.02 | S. cerevisiae deletion strains, locus YLR403W, strain SFP1, active compounds read low 1.06 | S. cerevisiae deletion strains, locus YML070W, strain DAK1, active compounds read low 1.03 | S. cerevisiae deletion strains, locus YMR001C, strain CDC5, active compounds read low 0.993 | S. cerevisiae deletion strains, locus YMR205C, strain PFK2 (second series), active compounds read low 1.03 | S. cerevisiae deletion strains, locus YMR277W, strain FCP1, active compounds read low 0.978 | S. cerevisiae deletion strains, locus YNL006W, strain LST8, active compounds read low 0.994 | S. cerevisiae deletion strains, locus YNL020C, strain ARK1, active compounds read low 1.03 | S. cerevisiae deletion strains, locus YNL161W, strain CBK1, active compounds read low 0.988 | S. cerevisiae deletion strains, locus YNL183C, strain NPR1, active compounds read low 1.13 | S. cerevisiae deletion strains, locus YNL207W, strain RIO2, active compounds read low 0.986 | S. cerevisiae deletion strains, locus YNL222W, strain SSU72, active compounds read low 0.99 | S. cerevisiae deletion strains, locus YNL307C, strain MCK1 (second series), active compounds read low 1.04 | S. cerevisiae deletion strains, locus YOL078W, strain AVO1, active compounds read low 0.99 | S. cerevisiae deletion strains, locus YOL136C, strain PFK27, active compounds read low 1.04 | S. cerevisiae deletion strains, locus YOR061W, strain CKA2, active compounds read low 1.03 | S. cerevisiae deletion strains, locus YOR119C, strain RIO1, active compounds read low 1.08 | S. cerevisiae deletion strains, locus YOR231W, strain MKK1, active compounds read low 1.03 | S. cerevisiae deletion strains, locus YOR329C, strain SCD5, active compounds read low 0.985 | S. cerevisiae deletion strains, locus YPL031C, strain PHO85, active compounds read low 1.04 | S. cerevisiae deletion strains, locus YPL153C, strain RAD53, active compounds read low 1.03 | S. cerevisiae deletion strains, locus YPL204W, strain HRR25, active compounds read low 1.04 | S. cerevisiae deletion strains, locus YPL209C, strain IPL1, active compounds read low 0.987 | S. cerevisiae deletion strains, locus YPL256C, strain CLN2, active compounds read low 1.02 | S. cerevisiae deletion strains, locus YPR025C, strain CCL1, active compounds read low 0.981 | S. cerevisiae deletion strains, locus YPR106W, strain ISR1, active compounds read low 0.98 | S. cerevisiae deletion strains, locus YPR111W, strain DBF20, active compounds read low 0.964 | S. cerevisiae deletion strains, strain NNK1, active compounds read low 0.986 | S. cerevisiae deletion strains, strain TSCII, active compounds read low 0.995

Cc1ccc(C)n1-c1ccc(C(=O)NNS(=O)(=O)c2ccc(Cl)cc2)cc1
active: [25] 1.14 [resistant]
inactive: [1] 1.01 | [2] 1.01 | [4] 1.04 | [5] 0.991 | [6] 1.01 | [7] 1.01 | [8] 0.955 | [9] 1.01 | [28] 1.02 | [10] 0.999 | [11] 0.995 | [29] 0.978 | [12] 0.985 | [13] 1 | [14] 0.962 | [15] 0.98 | [16] 1.1 | [17] 1 | [18] 1 | S. cerevisiae deletion strains, locus YMR307W, strain GAS1, active compounds read low 0.979 | [19] 1.01 | [20] 0.945 | [21] 1 | [22] 0.993 | [23] 1.03 | [24] 1.01 | [26] 0.946
